In PubChem BioAssay (NCI):
Compounds without any hit were thinned out: in the full panel of roughly 83,000, 20% have a hit.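 Treatment: one concentration, 48 hours, 96-well format. Scoring: percent growth, with anything below 10 considered active.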 A number with no mark means an inactive call. Calls of active or inactive are those of the source.

System: MDA-MB-468 breast
Assay: NCI-60 one-dose screen, 48 h (100 = growth as untreated, 0 = no growth, -100 = all killed)
Settings: 10 µM unless noted

| Structure (SMILES) | growth |
| --- | --- |
| Cc1cc(NC(=O)NCc2ccc(N3C(N)=NC(N)=NC3(C)C)cc2)ccc1S(=O)(=O)F | 63.3% |
| C=CC1CN2CCC1CC2C(O)c1ccnc2ccccc12 (centres undefined) | 107% |
| O=C(CC1(O)C(=O)N(Cc2ccccc2)c2ccccc21)c1ccc(C(=O)NCC2CCC3(CC2)OOC2(CCCCC2)OO3)cc1 (centres undefined) | -56.6% (active) |
| CNC(=O)Oc1cccc(N(C)C)c1 | 92.7% |
